Structures can show the parent of a compound that is named as a salt.
test system: MDA-MB-231; assay: relative cell viability, compound + erastin, vs DMSO (fraction of DMSO control); higher = less growth inhibition; details: 72 h
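Further: viability read by CCK-8 kit in 96-well plates, part of a combination screen pairing lipid-metabolism-targeting compounds with erastin.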

Going from COc1ccc(-c2c[nH]c3nccc(-c4ccsc4)c23)c(OC)c1 + CCOc1ccccc1-n1c(C(C)N2CCN(C(=O)COc3ccc(Cl)cc3)CC2)nc2ccccc2c1=O [erastin] to CCN(CC)CCCC(C)Nc1c2ccc(Cl)cc2nc2ccc(OC)cc12 (stereo not drawn) [Quinacrine dihydrochloride] + CCOc1ccccc1-n1c(C(C)N2CCN(C(=O)COc3ccc(Cl)cc3)CC2)nc2ccccc2c1=O [erastin], the relative cell viability falls from 0.834 to 0.299.

Going from CC(=O)O[C@H](CC=C(C)C)C1=CC(=O)c2c(O)ccc(O)c2C1=O [Acetyl shikonin] + CCOc1ccccc1-n1c(C(C)N2CCN(C(=O)COc3ccc(Cl)cc3)CC2)nc2ccccc2c1=O [erastin] to CCOc1cc(CC(=O)N[C@@H](CC(C)C)c2ccccc2N2CCCCC2)ccc1C(=O)O [Repaglinide] + CCOc1ccccc1-n1c(C(C)N2CCN(C(=O)COc3ccc(Cl)cc3)CC2)nc2ccccc2c1=O [erastin], the relative cell viability falls from 0.877 to 0.566.

Compared with O=C(Nc1cccnn1)N1CCC(=Cc2cccc(Oc3ccc(C(F)(F)F)cn3)c2)CC1 + CCOc1ccccc1-n1c(C(C)N2CCN(C(=O)COc3ccc(Cl)cc3)CC2)nc2ccccc2c1=O [erastin], c1cc(-c2cnn3cc(-c4ccc(OCCN5CCCCC5)cc4)cnc23)ccn1 [Dorsomorphin dihydrochloride] + CCOc1ccccc1-n1c(C(C)N2CCN(C(=O)COc3ccc(Cl)cc3)CC2)nc2ccccc2c1=O [erastin] is lower in relative cell viability: 0.554 for the first, 0.362 for the second.

First: CC(C)(CCCCCC(O)CCCCCC(C)(C)C(=O)O)C(=O)O + CCOc1ccccc1-n1c(C(C)N2CCN(C(=O)COc3ccc(Cl)cc3)CC2)nc2ccccc2c1=O [erastin]
Second: CC(C)(Oc1ccc(C(=O)c2ccc(Cl)cc2)cc1)C(=O)O [Fenofibric acid] + CCOc1ccccc1-n1c(C(C)N2CCN(C(=O)COc3ccc(Cl)cc3)CC2)nc2ccccc2c1=O [erastin]
The relative cell viability of the first is lower: 0.405 for the first, 0.915 for the second.

First: CC(C)(C)N1C(=O)C(Nc2ccc(N3CCCCC3)cc2)=C(c2ccccc2)S1(=O)=O + CCOc1ccccc1-n1c(C(C)N2CCN(C(=O)COc3ccc(Cl)cc3)CC2)nc2ccccc2c1=O [erastin]
Second: O=C(O)c1cc2c(Cl)c(N3CCN(S(=O)(=O)c4c(Cl)cccc4Cl)CC3)ccc2o1 [Vonafexor] + CCOc1ccccc1-n1c(C(C)N2CCN(C(=O)COc3ccc(Cl)cc3)CC2)nc2ccccc2c1=O [erastin]
The relative cell viability of the first is lower: 0.797 for the first, 0.989 for the second.

Compared with CCN(CC)CCN(Cc1ccc(-c2ccc(C(F)(F)F)cc2)cc1)C(=O)Cn1c(SCc2ccc(F)cc2)nc(=O)c2c1CCC2 [Darapladib] + CCOc1ccccc1-n1c(C(C)N2CCN(C(=O)COc3ccc(Cl)cc3)CC2)nc2ccccc2c1=O [erastin], CC1(C)CC[C@]2(C(=O)O[C@@H]3O[C@H](CO)[C@@H](O)[C@H](O)[C@H]3O)CC[C@]3(C)C(=CC[C@@H]4[C@@]5(C)CC[C@H](O[C@@H]6O[C@H](C(=O)O)[C@@H](O)[C@H](O)[C@H]6O)C(C)(C)[C@@H]5CC[C@]43C)[C@@H]2C1 [Chikusetsusaponin IVa] + CCOc1ccccc1-n1c(C(C)N2CCN(C(=O)COc3ccc(Cl)cc3)CC2)nc2ccccc2c1=O [erastin] is higher in relative cell viability: 0.296 for the first, 0.682 for the second.

In the case of O=P(O)(O)OC(CO)CO [β-Glycerol phosphate disodium salt pentahydrate] + CCOc1ccccc1-n1c(C(C)N2CCN(C(=O)COc3ccc(Cl)cc3)CC2)nc2ccccc2c1=O [erastin], the relative cell viability is reported as 0.527.
